27 compounds from PubChem BioAssay (NCI) can be followed below.

Experiment in all cases: NCI-60 one-dose screen, 48 h (100 = growth as untreated, 0 = no growth, -100 = all killed)
Holding throughout (details): 10 µM unless noted

Test [1] deals with HCT-15 colon.
Test [2] relates to HT29 colon.
Test [3] has as its system SNB-75 CNS.
Test [4] concerns SNB-19 CNS.
Test [5] has as its system U251 CNS.
Test [6] concerns PC-3 prostate.
Test [7] concerns SK-MEL-5 melanoma.
The test system of test [8] is UACC-62 melanoma.
Test [9] has as its system LOX IMVI melanoma.
For test [10], the system named is SK-MEL-28 melanoma.

About 83,000 compounds went through this panel and 20% of them were active in at least one assay; those are over-represented in the sample as a whole.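 Each cell line was grown in a 96-well plate and treated with one concentration of compound for 48 hours. Values below 10 were considered active.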 A number with no mark means an inactive call. Activity calls are given as the source filed them.

Regarding `Fc1ccc(Nc2ncnc3ccc(-c4cn[nH]c4)cc23)cc1Cl`, the growth was 60.4% in test [1]; 60.6% in test [2]; 40.5% in test [3]; 68.6% in test [4]; 61.8% in [5]; 47.3% in test [6]. For the same compound, the growth is 40.4% in test [7], 60% in test [8], 49% in test [9] and 69.3% in test [10].

For the compound `COc1ccc(-c2nn(-c3ccc(NC(=O)c4cc(C(F)(F)F)cc(C(F)(F)F)c4)cc3)cc2-c2ccncc2)cc1Cl`, the growth in test [1] is 46%; in test [2] it was 53.7%; in test [3], 72.5%; in [4], 85.7%; in test [5], 52.7%; in [6], 45.1%. The growth in test [7] was 69.1%; in test [8], 55.6%; in test [9], 46.4%; in [10], 79.9%.

For `[2H]c1nc(Nc2ncc(F)c(-c3cc(F)c4nc(C)n(C(C)C)c4c3)n2)c([2H])c([2H])c1CN1CCN(CC)CC1`, the growth in [1] was 33.2%; in [2], 31.5%; in test [3], 26.5%; in test [4], 61.8%; in test [5], 46.1%; in test [6] it was 47.8%. The growth in test [7] is 27.5%; in [8], 62.5%; in test [9], 37%; in test [10], 60.5%.

Regarding `CC(C)CNCC(=O)Nc1ccc(Cc2ccc(NC(=O)CNCC(C)C)cc2)cc1`, the growth in test [1] is 50.2%; in test [2], 15.8%; in test [3] it was 65.7%; in test [4] it was 72.6%; in [5] it was 50.5%; in test [6], 25.8%. Besides, the growth in [7] was 40.3%; in test [8], 64.6%; in test [9], 60.4%; in [10], 80.4%.

As to `CC1CCC(C(C)C)C(NN)C1` (stereo not given), the growth is 104% in test [1]; 77.1% in test [2]; 103% in test [3]; 106% in test [4]; 96.3% in test [5]; 93.9% in test [6]. In addition, the growth in [7] was 102%; in test [8], 96.7%; in test [9], 103%; in test [10] it was 111%.

Take `CN1CCN(Cn2nc(-c3cc(F)c(Cl)cc3Cl)n(/N=C/c3ccc(N(C)C)cc3)c2=S)CC1`: the growth was 100% in test [1]; 99.5% in [2]; 78.7% in test [3]; 71.5% in [4]; 95.2% in test [5]; 76.2% in [6]. The growth in test [7] was 79.7%; in test [8], 79.4%; in test [9], 79.9%; in test [10], 82.1%.

In the case of `O=C(O)c1cn(C2CC2)c2cc(N3CCN(C(=O)CSc4nc(NS(=O)(=O)c5ccccc5)cc(=O)[nH]4)CC3)c(F)cc2c1=O`, the growth was 94.9% in test [1]; 119% in test [2]; 98.8% in test [3]; 99.3% in [4]; 97.7% in test [5]; 85% in test [6]. Also, the growth in test [7] is 94.6%; in [8], 83.8%; in test [9], 90.9%; in [10] it was 98%.

With `O=S(=O)(CCN1CCOCC1)Nc1cncc(-c2ccc3ncnc(Nc4ccc(F)c(Cl)c4)c3c2)c1`, the growth was 84.6% in test [1]; 73.6% in [2]; 56.3% in [3]; 61% in test [4]; 68.9% in test [5]; 53.2% in [6]. Moreover, the growth in [7] was 95.4%; in test [8] it was 77.5%; in test [9], 56.6%; in test [10] it was 81.7%.

Take `CN(C)CCNc1nc2ccccc2c2c(=O)c3ccccc3sc12`: the growth was 8.83% (active) in test [1]; -0.107% (active) in [2]; 30.6% in test [3]; 47.6% in test [4]; 17.8% in test [5]; 21% in [6]. For the same compound, the growth was -83.1% (active) in test [7], -33% (active) in test [8], -91.6% (active) in test [9] and -25.3% (active) in test [10].

In the case of `CC(C(=O)O)N1C(N)=NNC1c1ccccc1O` (stereo not given), the growth in [1] is 68.4%; in test [2], 99.3%; in [3], 74.4%; in test [4], 88.5%; in [5], 85.9%; in [6], 83.3%. Also, the growth was 85.5% in test [7], 81.9% in test [8], 78.3% in test [9] and 106% in [10].

In the case of `O=C(NNC(=O)c1ccc([N+](=O)[O-])cc1)c1ccc([N+](=O)[O-])cc1`, the growth was 97% in [1]; 101% in [2]; 84.5% in test [3]; 109% in [4]; 104% in test [5]; 102% in test [6]. The growth is 99.8% in test [7], 99.9% in test [8], 97.2% in [9] and 109% in test [10].

On to `O=C(Nc1cccc(-n2ccc3c(NC(=O)c4ccccc4)nccc32)c1)c1cc(N2CCOCC2)cc(C(F)(F)F)c1`, for which the growth in [1] is 3.17% (active); in test [2] it was -22.6% (active); in test [3], 39.2%; in test [4], 26.3%; in test [5], 4.89% (active); in test [6], 27.9%. Besides, the growth is -74.7% (active) in test [7], 17.5% in [8], 9.47% (active) in test [9] and 38% in test [10].

On to `Cc1ccc(=O)n(-c2ccc(Br)cc2F)c1`, for which the growth in [1] is 105%; in test [2], 107%; in test [3], 74.9%; in test [4] it was 105%; in test [5], 98.1%; in test [6], 91.4%. For the same compound, the growth in test [7] was 97.3%; in [8] it was 101%; in [9], 94.5%; in [10], 108%.

For `c1ccc(OCC[P+](c2ccccc2)(c2ccccc2)c2ccccc2)cc1`, the growth is 78% in test [1]; 13% in [2]; 16.5% in test [3]; 21.5% in test [4]; 14.8% in test [5]; 11.8% in test [6]. The growth is -40.1% (active) in test [7], 8.25% (active) in test [8], 2.69% (active) in test [9] and 26.1% in test [10].

As for `c1cncc(-c2nc3ccccc3[nH]2)c1`, the growth is 111% in test [1]; 102% in test [2]; 96.9% in [3]; 111% in [4]; 104% in [5]; 89.7% in test [6]. The growth is 90.8% in [7], 85.5% in [8], 94.4% in test [9] and 87% in test [10].

For `Cc1ccc(-c2cc(-c3nnc(SCC(=O)c4ccccc4)o3)c3ccccc3n2)cc1`, the growth in test [1] is 96.3%; in [2], 90.1%; in [3], 57.1%; in test [4] it was 101%; in test [5] it was 98.3%; in test [6], 95.5%. The growth in [7] is 95.3%; in test [8] it was 90.8%; in test [9], 92.4%; in [10], 96.6%.

`Cc1ccc2c(c1)Nc1ccc(C)cc1C2(C)C`: the growth in test [1] was 96%; in test [2] it was 79%; in [3] it was 83.9%; in [4], 115%; in test [5], 100%; in test [6], 90.6%. For the same compound, the growth in test [7] was 97.9%; in [8], 100%; in test [9], 101%; in test [10], 105%.

Consider `Nc1ccc(S(=O)(=O)Nc2ccnn2-c2ccccc2)cc1`, for which the growth in test [1] is 100%; in test [2], 109%; in [3], 106%; in test [4], 108%; in test [5] it was 94.4%; in [6], 90.1%. The growth is 105% in test [7], 107% in [8], 93.2% in test [9] and 119% in test [10].

With `FC(F)(F)c1cn(CC2CNC2)c2ncnc(Cl)c12`, the growth in test [1] was 104%; in test [2], 92.2%; in [3] it was 109%; in test [4] it was 99.9%; in test [5] it was 105%; in test [6], 110%. Further, the growth is 99.5% in test [7], 102% in [8], 102% in [9] and 104% in [10].

Regarding `O=C(CSc1nnc(-c2cc3c([nH]c4ccccc43)c(-c3cccc(O)c3)n2)n1-c1ccccc1)c1ccccc1`, the growth in test [1] was 46.3%; in test [2], 64.9%; in test [3], 45.8%; in [4] it was 84.2%; in [5], 32.9%; in test [6] it was 40.2%. Also, the growth was 33.2% in test [7], 69.8% in test [8], 11.2% in test [9] and 71.5% in test [10].

For `CCCCCCCCCCCC(=O)OCCNC(=O)C[n+]1ccccc1`, the growth is 110% in test [1]; 93.7% in test [2]; 96.5% in [3]; 102% in [4]; 101% in test [5]; 92.5% in [6]. The growth in [7] is 100%; in [8], 104%; in test [9], 106%; in test [10], 109%.

As for `COC(=O)c1ccc(NC(N)=NCC(C)(C)COc2ccc(C(F)(F)F)cc2)nc1`, the growth was 18.1% in test [1]; 9.44% (active) in test [2]; 86.8% in [3]; 68.8% in test [4]; 40.1% in test [5]; 50.9% in test [6]. For the same compound, the growth in test [7] was 23.2%; in test [8], 65.5%; in test [9], 16.5%; in [10], 90.1%.

With `Cc1nccc2c3ccc(OCc4cn(-c5ccc(Br)cc5)nn4)cc3n(CCCc3ccccc3)c12`, the growth was 60.5% in [1]; 10.5% in [2]; 26.7% in test [3]; 56.1% in test [4]; -61% (active) in test [5]; 14.1% in test [6]. The growth was 30.4% in test [7], 6.16% (active) in [8], -39.6% (active) in test [9] and -67.6% (active) in test [10].

Take `O=C1COc2ccccc2C(=O)N1CCCCNc1ccccc1`: the growth in [1] is 90.6%; in test [2], 81.8%; in test [3], 106%; in test [4], 94.1%; in test [5] it was 85.7%; in test [6], 47.2%. The growth in [7] is 99.3%; in [8], 95%; in [9] it was 101%; in test [10], 103%.

On to `CCCCn1c(-c2cccc(OC)c2)nc2cc(OC)c(OC)cc2c1=O`, for which the growth in test [1] is 103%; in test [2], 110%; in [3] it was 96.1%; in [4] it was 89.7%; in test [5] it was 96.3%; in test [6] it was 108%. Besides, the growth in test [7] was 97.1%; in test [8] it was 83.6%; in [9] it was 89.2%; in test [10], 109%.

Consider `O=[N+]([O-])c1ccc(NS(=O)(=O)c2ccccc2)c2ccccc12`, for which the growth in [1] was 46.8%; in [2], 57.5%; in test [3], 42.5%; in [4] it was 48.4%; in test [5], 37.5%; in test [6], 53.2%. Moreover, the growth in [7] was 0.136% (active); in test [8], 22.7%; in [9], 43.8%; in test [10] it was 37.5%.

For `COc1ccc2c(-c3ccc(F)cc3)c(C#N)c(=NC(C)=O)oc2c1`, the growth is 25.8% in test [1]; 95.6% in [2]; 34% in test [3]; 33.7% in test [4]; 39.5% in test [5]; 30.6% in test [6]. Also, the growth in test [7] was 24.7%; in test [8] it was 32.1%; in test [9] it was 41.9%; in test [10], 69.7%.
